Compounds without any hit were thinned out: in the full panel of roughly 79,000, 15% have a hit. A number with no mark means an inactive call. Activity calls are given as the source filed them. Cut-off read from the data, not from the text of the source: active = growth inhibition above about 70%; inactive = the rest.
Experiments:
[1] = NCI Yeast Anticancer Drug Screen. Data for the rad50 strain (AID 155);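 note: 0% = growth of vehicle-only cultures of the same strain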; settings: S. cerevisiae rad50 strain growth inhibition, stronger effect = higher value
Outline: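 Inhibition values express reduced yeast growth in compound-treated cultures relative to vehicle-treated controls.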

[2] = NCI Yeast Anticancer Drug Screen. Data for the mec2-1 strain (AID 157); settings: S. cerevisiae mec2-1 strain, stronger effect = higher value
Outline: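 Readout is yeast growth inhibition, normalised to vehicle-treated controls, in the mec2-1 strain exposed to compound.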

[3] = NCI Yeast Anticancer Drug Screen. Data for the sgs1 mgt1 strain (AID 161);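 note: 0% = growth of cultures given vehicle only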; settings: S. cerevisiae sgs1 mgt1 strain, stronger effect = higher value
Outline: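 Percent growth inhibition was derived by comparing compound-exposed mutant yeast with vehicle-exposed cultures. The strain carries alterations in DNA damage repair.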

[4] = NCI Yeast Anticancer Drug Screen. Data for the cln2 rad14 strain (AID 165);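 note: 0% = growth equal to vehicle treated cultures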; settings: S. cerevisiae cln2 rad14 strain, stronger effect = higher value
Outline: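 Relative to vehicle controls, growth inhibition of compound-treated cln2 rad14 yeast was recorded.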

[5] = NCI Yeast Anticancer Drug Screen. Data for the bub3 strain (AID 167); settings: S. cerevisiae bub3 mutant strain, stronger effect = higher value
Outline: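 Steps: expose the mutant yeast strain to compound; grow alongside vehicle-treated cultures; measure growth; express inhibition against the vehicle cultures.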

[6] = NCI Yeast Anticancer Drug Screen. Data for the mlh1 rad18 strain (AID 175); settings: S. cerevisiae mlh1 rad18 strain growth inhibition, stronger effect = higher value
Outline: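 Test agents were incubated with a yeast strain of defined genotype (DNA damage repair defect). Inhibition of growth was derived by comparison with vehicle-exposed cultures.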

[7] = at 5.0 µM (retest, dose inferred, filed as 0.5)
[8] = at 50.0 µM (retest, dose inferred, filed as 5.0)

SMILES	growth inhibition [1, 7]	growth inhibition [1, 8]	growth inhibition ([1]; at 50.0 µM)	growth inhibition [2, 7]	growth inhibition [2, 8]	growth inhibition ([2]; at 50.0 µM)	growth inhibition [3, 7]	growth inhibition [3, 8]	growth inhibition ([3]; at 50.0 µM)	growth inhibition [4, 7]	growth inhibition [4, 8]	growth inhibition ([4]; at 50.0 µM)	growth inhibition [5, 7]	growth inhibition [5, 8]	growth inhibition ([5]; at 50.0 µM)	growth inhibition [6, 7]	growth inhibition [6, 8]	growth inhibition ([6]; at 50.0 µM)
CN(C)CCCNc1c2ccccc2nc2ccc([N+](=O)[O-])cc12	16%	80% (active)	68.3%	13%	70% (active)	25.6%	21%	80% (active)	20.7%	19%	54%	52.5%	11%	59%	39.5%	31%	84% (active)	29.2%
C=CC1(c2ccc(-c3ccccc3)cc2)OCCO1	1%	14%	51.3%	2%	6%	41.5%	-4%	-10%	74.4% (active)	19%	8%	7.15%	-22%	-6%	64.1%	-17%	0%	49.5%
O=C1c2ccccc2CCC1C(O)(C(F)(F)F)C(F)(F)F (configuration not stated)	19%	13%	-5.3%	16%	7%	-3.6%	22%	7%	-35.8%	4%	11%	10.9%	-12%	1%	31.6%	22%	20%	-11.3%
COc1ccc2c(c1)C(=O)/C(=C/c1ccc([N+](=O)[O-])o1)CO2	15%	99% (active)	97.2% (active)	10%	100% (active)	38.2%	33%	100% (active)	98.1% (active)	15%	99% (active)	57.1%	15%	99% (active)	89.8% (active)	78% (active)	99% (active)	98.2% (active)
O=C(c1ccccc1)C1(C(=O)c2ccccc2)/C(=N\O)C2CCC1C2 (configuration not stated)	7%	93% (active)	6.05%	1%	96% (active)	12.7%	-2%	95% (active)	9.75%	-2%	94% (active)	1.9%	0%	95% (active)	53.1%	12%	93% (active)	13.7%
Cc1ccc(C(O)CCN2CCOCC2)c(C)c1 (configuration not stated)	26%	69%	81.5% (active)	30%	61%	45.1%	44%	68%	78% (active)	44%	71% (active)	57.2%	43%	82% (active)	70%	23%	65%	69.2%
COC(=O)c1cc(=O)n(-c2ccccc2C(F)(F)F)c(SC)n1	24%	91% (active)	99.2% (active)	14%	92% (active)	99.5% (active)	43%	94% (active)	99.5% (active)	14%	87% (active)	96.8% (active)	7%	89% (active)	99.5% (active)	39%	95% (active)	99.5% (active)
CCCCCC(C)[P+](c1ccccc1)(c1ccccc1)c1ccccc1 (configuration not stated)	54%	98% (active)	90.8% (active)	48%	99% (active)	90.9% (active)	71% (active)	99% (active)	90% (active)	61%	98% (active)	90.1% (active)	69%	99% (active)	91% (active)	45%	98% (active)	88.5% (active)
CC(C)C(O)(C(=O)OCN1C(=O)C2C3C=CC(C2C1=O)C1C2C(=O)N(COC(=O)C(O)(C(C)C)C(C)O)C(=O)C2C31)C(C)O (configuration not stated)	0%	-7%	28.5%	-2%	11%	52%	-7%	17%	37.9%	0%	-2%	18.1%	5%	9%	-2%	-3%	2%	30.6%
